A selection: hits, their analogues and other compounds. The true share with any hit is near 1.5%.
PI5P4Ka inh: PI5P4K alpha (human) kinase inhibition; P48426; PI5P4Kalpha enzyme, ADP-Glo luminescence, 60 min; active compounds read low; max response, %; 330,000 compounds, 1.2% hits; AID 652105; active means max response of -50% or lower; inconclusive means between -30% and -50%; inactive means -30% or higher; further: value at the top dose of about 77 µM
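ADP-Glo luminescence end-point after a 60 min room-temperature kinase reaction. PI5P4Kalpha and substrate in HEPES pH 7.4 buffer with EGTA, 0.1% CHAPS and 5% DMSO; ATP at 5 microM final.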
BLM inh-1: Bloom syndrome helicase (human) inhibition; 350,000 compounds, 0.2% hits; recombinant BLM DNA unwinding, fluorescence dequenching; P54132; Potency, µM (titrated, usually from 56.1 µM), hits mostly inhibitors; further: nearly all actives have a fitted effect of over 35% in size
FEN1 inhibitor: blocks human flap endonuclease 1 | Recombinant FEN1 flap cleavage, fluorescence, 15 min | Potency, µM (top dose mostly 114 µM), usual class: inhibitors | 390,000 compounds, 0.35% hits | AID 588795; further: nearly all actives have a fitted effect of over 65% in size
Target sequence (P39748 whole entry, looked up): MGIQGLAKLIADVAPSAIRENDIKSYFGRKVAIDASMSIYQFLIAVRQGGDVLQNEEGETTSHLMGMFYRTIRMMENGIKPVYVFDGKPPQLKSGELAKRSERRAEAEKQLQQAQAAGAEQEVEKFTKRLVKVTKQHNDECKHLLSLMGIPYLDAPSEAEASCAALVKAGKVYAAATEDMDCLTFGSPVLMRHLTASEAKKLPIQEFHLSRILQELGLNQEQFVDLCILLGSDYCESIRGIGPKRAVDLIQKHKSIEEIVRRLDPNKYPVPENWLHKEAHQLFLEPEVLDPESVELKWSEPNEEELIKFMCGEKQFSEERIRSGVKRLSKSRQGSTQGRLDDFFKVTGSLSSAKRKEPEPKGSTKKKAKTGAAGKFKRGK
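Quantitative HTS format: each compound was titrated, incubated with 10 nM nuclease for 15 min at room temperature, then challenged with flap substrate at 50 nM final. Signal change over 15 min gave concentration–effect curves.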
WRN helicase inh: inhibitors of human WRN helicase. Q14191. WRN helicase unwinding, fluorescent forked duplex, kinetic. Potency, µM (titrated, usually from 114 µM), actives largely listed as inhibitors. AID 651768. 360,000 compounds, 0.46% hits; further: nearly all actives have a fitted effect of over 55% in size
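WRN at 20 nM final was preincubated with compound for 15 min at room temperature; reaction started with 100 nM forked duplex oligonucleotide carrying fluorophore and quencher plus 2 mM ATP (final). Unwinding followed kinetically by red fluorescence (ex 525/em 598 nm).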
RECQ1 helicase: blocks DNA unwinding by human RECQ1; P46063; RECQ1 DNA unwinding, red fluorescence kinetic read; Potency, µM (titrated, usually from 57.3 µM), usual class: inhibitors; 240,000 compounds, 0.54% hits; AID 2549; further: nearly all actives have a fitted effect of over 30% in size
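50 nM RECQ1T1 preincubated 15 min with compound in Tris pH 8.0 buffer with MgCl2, DTT, Tween-20 and 2.5 ug/ml poly(dI-dC); started with 200 nM TAMRA/BHQ-2 forked duplex and 2 mM ATP. Unwinding read as fluorescence (525/598 nm), two reads 2 h apart.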
APEX1 inh: inhibitors of human APE1 endonuclease; Potency, µM (highest dose often 65.8 µM), usual class: inhibitors; recombinant APE1, TAMRA/BHQ-2 abasic DNA cleavage fluorescence; 350,000 compounds, 0.35% hits; P27695; AID 2517; further: nearly all actives have a fitted effect of over 55% in size
Target sequence (P27695 whole entry, looked up): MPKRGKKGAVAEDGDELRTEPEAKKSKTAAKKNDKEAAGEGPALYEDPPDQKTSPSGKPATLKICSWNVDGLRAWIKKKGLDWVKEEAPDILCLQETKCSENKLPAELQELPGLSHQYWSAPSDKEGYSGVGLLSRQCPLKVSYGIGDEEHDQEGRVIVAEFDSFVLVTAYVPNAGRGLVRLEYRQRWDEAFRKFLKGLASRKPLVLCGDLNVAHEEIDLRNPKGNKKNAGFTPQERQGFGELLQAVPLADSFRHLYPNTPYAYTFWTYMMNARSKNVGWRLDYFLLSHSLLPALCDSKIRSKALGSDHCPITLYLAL
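Activity was derived from the fluorescence gain between first and third kinetic reads (60 s intervals, ex 525/em 598 nm) after 50 nM THF-abasic TAMRA/BHQ-2 duplex was added to 0.75 nM APE1 preincubated 15 min with compound.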
BLM inh-2: BLM (human) helicase inhibition, confirmation | shares compounds with BLM inh-1 | BLM DNA unwinding, fluorescence quenching, biochemical | Potency, µM, most hits filed as inhibitors | 220 compounds, 40% hits;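 further: strand separation dequenches TAMRA so unwinding raises red fluorescence; series mostly up to about 69 µM; nearly all actives have a fitted effect of over 45% in size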
Each line names hits and unclear results; the compound was inactive in the other large screens (follow-up assays come after a bar, where shown). Unless noted, the call rests on the fitted dose curve; in most records, active means well fitted curve in the direction sought with a large enough effect; inconclusive means small, poorly fitted or top-dose-only effect, or another doubt; inactive means no such curve, though single readings can be large; an effect the other way counts as inactive or inconclusive.

CCOc1ccc2nc3cc(NCc4ccc(OC)cc4)ccc3c(N)c2c1	PI5P4Ka inh inconclusive, BLM inh-1 14µM, FEN1 inhibitor 22µM, WRN helicase inh 35µM (no result: RECQ1 helicase) | BLM inh-2 7.3µM
O=C(O)COc1c(Cl)cc(/C=C2\NC(=O)NC2=O)cc1Br	PI5P4Ka inh inconclusive
O=C(CCCOc1ccccc1)Nc1ccccc1C(F)(F)F	none
Cc1ccc(OCc2ccc(C(=O)Nc3cc(C)on3)o2)c([N+](=O)[O-])c1	none (no result: RECQ1 helicase)
CCCCCOc1ccc(/C=C/C(=O)Nc2sc3c(c2C(=O)OCC)CCC3)cc1OC	none (no result: PI5P4Ka inh, WRN helicase inh, RECQ1 helicase, APEX1 inh)
CN(C)c1ccc(-c2nc(NCc3cccnc3)c3ccccc3n2)cc1	BLM inh-1 16µM, RECQ1 helicase inconclusive (no result: PI5P4Ka inh, FEN1 inhibitor, WRN helicase inh) | BLM inh-2 23µM
CC(C)N(C(=O)Nc1ccc2nsnc2c1)C(C)C	PI5P4Ka inh inconclusive, BLM inh-1 5.6µM, FEN1 inhibitor inconclusive, WRN helicase inh inconclusive | BLM inh-2 inconclusive
c1cncc(CNc2nc(-c3ccoc3)nc3ccccc23)c1	none (no result: PI5P4Ka inh, FEN1 inhibitor, WRN helicase inh)
O=C(Nc1ccccc1)Oc1ccc[nH]c1=O	BLM inh-1 4.5µM | BLM inh-2 inactive
CCOc1ccc(CCNC(=O)c2nc(-c3cccc(F)c3)n3c2CCCCC3)cc1OCC	BLM inh-1 0.16µM (no result: PI5P4Ka inh, WRN helicase inh, RECQ1 helicase, APEX1 inh) | BLM inh-2 inactive
COc1ccccc1CNc1ncnc2ccc(-c3ccoc3)cc12	none (no result: PI5P4Ka inh, FEN1 inhibitor, WRN helicase inh)
Cc1nc(-c2ccc(C(=O)Nc3cc(S(N)(=O)=O)ccc3C)cc2)cs1	BLM inh-1 7.1µM (no result: RECQ1 helicase) | BLM inh-2 6.5µM
O=C(C[n+]1ccnc2ccccc21)c1ccc(Cl)cc1	none (no result: PI5P4Ka inh, BLM inh-1, WRN helicase inh, RECQ1 helicase, APEX1 inh)
CCCCN(CCCC)Cc1ccc(C(=O)NNC(=O)Nc2ccccc2)o1	none
COc1ccc2c(c1)C(=NNC(=O)c1ccccn1)c1cc(OC)ccc1-2	PI5P4Ka inh inconclusive, BLM inh-1 10µM, WRN helicase inh inconclusive | BLM inh-2 29µM
O=C(CSc1nnc2scc(-c3ccccc3)n12)Nc1nsc(-c2ccccc2)n1	BLM inh-1 20µM, FEN1 inhibitor inconclusive, WRN helicase inh inconclusive (no result: PI5P4Ka inh) | BLM inh-2 36µM
COc1cc(-c2nc3ccc(N4CCN(C)CC4)cc3[nH]2)cc(OC)c1OC	PI5P4Ka inh inconclusive, BLM inh-1 20µM, FEN1 inhibitor inconclusive | BLM inh-2 inconclusive
COc1ccc(-n2c(CC3C(=O)N(C)c4ccc(C)cc43)nc3ccccc3c2=O)cc1 (configuration not stated)	none (no result: PI5P4Ka inh, WRN helicase inh, RECQ1 helicase, APEX1 inh)
Cc1cc(C)cc(N2C(=O)C3CC=CCC3C2=O)c1 (configuration not stated)	none
Cc1cc2oc(C(=O)Nc3ccc(S(=O)(=O)Nc4ncccn4)cc3)cc(=O)c2cc1C	none (no result: PI5P4Ka inh, WRN helicase inh, RECQ1 helicase, APEX1 inh)
CCOC(=O)c1scc(-c2ccccc2)c1S(=O)(=O)Nc1ccc(N(C)C)cc1	none (no result: PI5P4Ka inh, WRN helicase inh, RECQ1 helicase, APEX1 inh)
O=S(=O)(CCC(F)=C(F)F)c1nnnn1C1CCCCC1	none (no result: PI5P4Ka inh, FEN1 inhibitor, WRN helicase inh)
O=C(COC(=O)C1CC(=O)N(Cc2ccco2)C1)c1ccc(OC(=O)c2ccco2)cc1 (configuration not stated)	PI5P4Ka inh -63, BLM inh-1 16µM, FEN1 inhibitor inconclusive, WRN helicase inh 35µM | BLM inh-2 inconclusive
COC(=O)c1ccc(CSc2nc3scc(-c4cccs4)c3c(=O)[nH]2)o1	BLM inh-1 25µM, WRN helicase inh inconclusive (no result: PI5P4Ka inh) | BLM inh-2 inconclusive
CC(C)(C)n1ncc2c(=O)n(Cc3ccc(SC(=O)O)cc3Cl)cnc21	none (no result: PI5P4Ka inh, BLM inh-1, WRN helicase inh, RECQ1 helicase)
CCOc1cccc(CNc2ccc(O)cc2)c1OCc1ccc(Cl)cc1	BLM inh-1 28µM, WRN helicase inh inconclusive | BLM inh-2 inactive
S=C(Nc1ccc2nsnc2c1)NC1CCCCC1	BLM inh-1 13µM, WRN helicase inh inconclusive | BLM inh-2 inactive
CCCN1CNc2c(c(=O)[nH]c(=S)n2CCc2ccc(Cl)cc2)C1	none (no result: PI5P4Ka inh, BLM inh-1, WRN helicase inh, RECQ1 helicase, APEX1 inh)
Cc1ccc(-c2csc3nnc(SCC(=O)Nc4nsc(-c5ccccc5)n4)n23)cc1	none (no result: PI5P4Ka inh)
COC(=O)c1c(NC(=O)COC(=O)c2ccc(NC(=O)CC#N)cc2)sc2c1CCCCC2	PI5P4Ka inh -62, BLM inh-1 32µM, FEN1 inhibitor inconclusive, WRN helicase inh 56µM | BLM inh-2 inconclusive
O=c1[nH]c(Nc2ccccc2)cc2cc(Br)ccc12	none (no result: BLM inh-1, RECQ1 helicase, APEX1 inh)
CC(C)=CCOc1ccc(/C=C/C(=O)c2ccc(OCC=C(C)C)cc2OCC(=O)O)cc1	BLM inh-1 16µM (no result: PI5P4Ka inh, FEN1 inhibitor, WRN helicase inh) | BLM inh-2 inconclusive
O=C1C=C(NCCN2CCOCC2)C(=O)c2cnccc21	BLM inh-1 25µM (no result: PI5P4Ka inh, FEN1 inhibitor, WRN helicase inh) | BLM inh-2 inconclusive
CC(=O)O[C@@H]1CC[C@@]2(C)[C@H](C1)[C@H](OC(C)=O)C[C@@H]1[C@@H]2C[C@H]2[C@@H]3CN4C[C@H](C)CC[C@H]4[C@H](C)[C@H]3CC[C@@]12O	none (no result: PI5P4Ka inh, FEN1 inhibitor, WRN helicase inh)
Cc1cnc(CNc2ncnc3ccc(-c4ccc(C(=O)N(C)C)cc4)cc23)cn1	none (no result: PI5P4Ka inh, FEN1 inhibitor, WRN helicase inh)
